Test results: PubChem BioAssay (EPA / NIEHS)
Inconclusive results are not listed. Active and inactive are the calls of the source. Rule for the calls: active = hit-call score of the fitted dose curve at least 0.9, where 1 is the maximum; inconclusive = response in the unintended direction; inactive = score below 0.9.

Test: Tanguay_ZF_120hpf_JAW_legacy: (Legacy) Oregon State University Tanguay Lab 120 Hour Post-fertilization zebrafish Assay for Jaw Malformation (AID 2283638);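 for AC50: active means more embryos with jaw malformation than DMSO controls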
Method in brief: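 Static waterborne exposure of dechorionated wild-type (Tropical 5D) zebrafish from 6 to 120 hpf at 28C, 0.64% DMSO vehicle; 5uM trimethyltin chloride served as positive control. Jaw morphology recorded as binary at 120 hpf.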

| SMILES | outcome | AC50 |
| --- | --- | --- |
| CCCCCCC(=O)O | inactive | – |
| OCCC(F)(F)C(F)(F)C(F)(F)C(F)(F)C(F)(F)C(F)(F)F | inactive | – |
| COCC(C)O (stereo not given) | inactive | – |
| CC(C)CCCCCCOC(=O)CCCCC(=O)OCCCCCCC(C)C | inactive | – |
| O=C(O)c1ccccc1C(c1ccc(O)cc1)c1ccc(O)cc1 | inactive | – |
| CCCCCCCCOC(=O)CCCCCCCCC(=O)OCCCCCCCC | inactive | – |
| CCc1nn(C2CCCCC2)c2cc(C3(C#N)CCC(C(=O)O)CC3)ccc12 (stereo not given) | – | 332 nM (active) |
| C[C@@H]1C[C@H]2[C@@H]3CCC4=CC(=O)C=C[C@]4(C)[C@@]3(F)[C@@H](O)C[C@]2(C)[C@@]1(O)C(=O)COP(=O)(O)O | inactive | – |
| CC1=C(/C=C/C(C)=C/C=C/C(C)=C/C(=O)O)C(C)(C)CCC1 | – | 144 nM (active) |
| NC(=O)N1C(=O)C(C(=O)c2cc(Cl)cs2)c2cc(F)c(Cl)cc21 (stereo not given) | inactive | – |
| CN1CCN(c2ccccc2/C=C2\SCCN(c3ccc(Cl)c(Cl)c3)C2=O)CC1 | inactive | – |
| OC1CCCCC1 | inactive | – |
| CCCCOCCO | inactive | – |
| NC(=O)N(O)[C@@H]1C=C[C@H](Oc2cccc(Oc3ccc(F)cc3)c2)C1 | inactive | – |
| Cc1cc(C)c(O)c(C)c1 | inactive | – |
| CCN(CC)CCNc1ccc(CNC=O)c2sc3ccc(OC)cc3c(=O)c12 | inactive | – |
| COc1ccc([N+](=O)[O-])cc1N | inactive | – |
| Cc1cc(CCN2CCN(c3nsc4ccccc34)CC2)cc2c1NC(=O)CC2(C)C | – | 3260 nM (active) |
| CCCCCCCCCCCCCCCS(=O)(=O)Oc1ccccc1 | inactive | – |
| CCCCC(CC)COC(=O)CCCCC(=O)OCc1ccccc1 (stereo not given) | inactive | – |
| c1ccc2c(c1)Cc1ccccc1-2 | inactive | – |
| CC[C@H](C)[C@@H](C(=O)O)n1sc2ccccc2c1=O | inactive | – |
| O=C(OCCOCCOC(=O)c1ccccc1)c1ccccc1 | inactive | – |
| CCC(C)(C)C1CCC(O)CC1 (stereo not given) | inactive | – |
| CN1CCC[C@H]1c1cccnc1 | inactive | – |

Test: Tanguay_ZF_120hpf_OTIC_legacy: (Legacy) Oregon State University Tanguay Lab 120 Hour Post-fertilization zebrafish Assay for Otic Vesicle Malformation (AID 2283639)
Method in brief: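 Tropical 5D wild-type zebrafish embryos statically exposed in 0.64% DMSO at 28C until 120 hpf; 5uM trimethyltin chloride as positive control. Otic vesicle malformation scored present/absent by brightfield; dead embryos not scored; gain fitted versus DMSO.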

| SMILES | outcome | AC50 |
| --- | --- | --- |
| CCCCCCC(=O)O | inactive | – |
| CCCCCCCCCCCCc1ccccc1S(=O)(=O)O | inactive | – |
| OCCC(F)(F)C(F)(F)C(F)(F)C(F)(F)C(F)(F)C(F)(F)F | inactive | – |
| COCC(C)O (stereo not given) | inactive | – |
| CC(C)CCCCCCOC(=O)CCCCC(=O)OCCCCCCC(C)C | inactive | – |
| O=C(O)c1ccccc1C(c1ccc(O)cc1)c1ccc(O)cc1 | inactive | – |
| CCCCCCCCOC(=O)CCCCCCCCC(=O)OCCCCCCCC | inactive | – |
| CCc1nn(C2CCCCC2)c2cc(C3(C#N)CCC(C(=O)O)CC3)ccc12 (stereo not given) | – | 3660 nM (active) |
| C[C@@H]1C[C@H]2[C@@H]3CCC4=CC(=O)C=C[C@]4(C)[C@@]3(F)[C@@H](O)C[C@]2(C)[C@@]1(O)C(=O)COP(=O)(O)O | inactive | – |
| CC1=C(/C=C/C(C)=C/C=C/C(C)=C/C(=O)O)C(C)(C)CCC1 | – | 211 nM (active) |
| NC(=O)N1C(=O)C(C(=O)c2cc(Cl)cs2)c2cc(F)c(Cl)cc21 (stereo not given) | inactive | – |
| CN1CCN(c2ccccc2/C=C2\SCCN(c3ccc(Cl)c(Cl)c3)C2=O)CC1 | inactive | – |
| OC1CCCCC1 | inactive | – |
| CC(=O)NC1(c2cccc(F)c2)CCN(CC[C@@]2(c3ccc(Cl)c(Cl)c3)CN(c3ccccc3)C(=O)CO2)CC1 | inactive | – |
| Cc1cc(C)c(O)c(C)c1 | inactive | – |
| COc1ccc([N+](=O)[O-])cc1N | inactive | – |
| Cc1cc(CCN2CCN(c3nsc4ccccc34)CC2)cc2c1NC(=O)CC2(C)C | – | 6420 nM (active) |
| CCCCCCCCCCCCCCCS(=O)(=O)Oc1ccccc1 | inactive | – |
| CCCCC(CC)COC(=O)CCCCC(=O)OCc1ccccc1 (stereo not given) | inactive | – |
| c1ccc2c(c1)Cc1ccccc1-2 | inactive | – |
| CC[C@H](C)[C@@H](C(=O)O)n1sc2ccccc2c1=O | inactive | – |
| O=C(OCCOCCOC(=O)c1ccccc1)c1ccccc1 | inactive | – |
| CC(O)CO (stereo not given) | inactive | – |
| CCC(C)(C)C1CCC(O)CC1 (stereo not given) | inactive | – |
| CN1CCC[C@H]1c1cccnc1 | inactive | – |
